Experimental data as given in PubChem BioAssay (Tox21).
Records with an inconclusive call do not appear. Active and inactive are the calls of the source. Unless noted, calls come from the whole dose curve; as a rule, active = well fitted curve in the direction sought with a large enough effect in the repeat runs; inconclusive = weak or mixed curves; inactive = no such curve, though single readings can be large; an effect the other way counts as inactive or inconclusive.

Legend:
[1] = qHTS assay to identify small molecule agonists of the hypoxia (HIF-1) signaling pathway - cell viability counter screen (AID 1224844; calls by dose curve; note: nearly all actives have a fitted effect of over 50% in size)
In short: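 Cytotoxicity was measured in parallel with the HRE-driven beta-lactamase readout: after 17 hrs of compound exposure at 37C, HRE-bla ME-180 cells received CellTiter-Glo and luminescence was recorded 30 min later.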

[2] = qHTS assay to identify small molecule agonists of H2AX (AID 1224845; active = well fitted activation curve with a large enough effect in the signal ratio in the repeat runs, not every such curve was filed as active; the % refers to the signal ratio)
In short: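 Wild-type CHO-K1 cells plated overnight, then exposed 3 hr at 37C to compounds at 15 concentrations (0.76% DMSO). Lysed, then HTRF anti-pH2AX(S139)-cryptate/anti-H2AX-d2 detection after 24 hr at room temperature; emissions 665 and 620 nm.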

[3] = qHTS assay to identify small molecule agonists of the hypoxia (HIF-1) signaling pathway (AID 1224846; active = well fitted activation curve with a large enough effect in the signal ratio in the repeat runs, not every such curve was filed as active; the % refers to the signal ratio)
In short: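 Compounds from the Tox21 10K library, dissolved in DMSO, are tested for induction of a hypoxia response element–controlled beta-lactamase reporter in ME-180 cells. Exposure lasts 17 hrs at 37C after a 5 hr settling period, followed by CCF4-AM FRET substrate.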

[4] = qHTS assay to identify small molecule agonists of H2AX - cell viability counter screen (AID 1224847; calls by dose curve; note: top concentration of the series differs between compounds; nearly all actives have a fitted effect of over 30% in size)
In short: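 Viability of CHO-K1 (wild type) cells after 3 hr compound exposure was measured by CellTiter-Glo luminescence.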

[5] = qHTS RealTime-Glo MT Cell Viability Assay in HepG2 cells - 24 hour (AID 1224867); note: nearly all actives have a fitted effect of over 50% in size
In short: (§1)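 Viability was tracked continuously by NanoLuc luminescence from prosubstrate reduced by living HepG2 cells, at successive time points over 40 h of compound exposure. Cells with reagent were preincubated 5 h at 37 °C before compound addition.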

[6] = qHTS RealTime-Glo MT Cell Viability Assay in HEK293 cells - 32 hour (AID 1224868); note: top concentration of the series differs between compounds; nearly all actives have a fitted effect of over 50% in size
In short: (§2)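 Viability tracked continuously by luminescence as live cells reduce a prosubstrate for NanoLuc; HEK293 cells preincubated 5 h, compound-treated at 37 C, and read at 0, 8, 16, 24, 32 and 40 h.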

[7] = A CellTox Green Cytotoxicity Assay to monitor cytotoxicity in HEK293 cells - 0 hour (AID 1224869); note: nearly all actives have a fitted effect of over 50% in size
In short: (§3)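 Cells (HEK293, 600/well) and dye reagent are dispensed together. After 5 h at 37 C, 23 nL compound is pinned in. Plates stay at 37 C for 40 h with fluorescence read at 0h, 8h, 16h, 24h, 32h and 40h.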

[8] = qHTS RealTime-Glo MT Cell Viability Assay in HepG2 cells - 40 hour (AID 1224870); note: nearly all actives have a fitted effect of over 50% in size
In short: (§4)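 HepG2 cells mixed with RealTime-Glo MT reagents (NanoLuc plus cell-permeant prosubstrate) were seeded at 600 cells/well, incubated 5 h at 37 C/5% CO2, then pinned with compounds in DMSO; nonlytic luminescence tracked viability during 40 h treatment.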

[9] = A CellTox Green Cytotoxicity Assay to monitor cytotoxicity in HEK293 cells - 40 hour (AID 1224871); note: nearly all actives have a fitted effect of over 45% in size
In short: as §3

[10] = qHTS RealTime-Glo MT Cell Viability Assay in HEK293 cells - 16 hour (AID 1224872)
In short: as §2

[11] = qHTS RealTime-Glo MT Cell Viability Assay in HepG2 cells - 8 hour (AID 1224873); note: nearly all actives have a fitted effect of over 55% in size
In short: as §4

[12] = qHTS RealTime-Glo MT Cell Viability Assay in HEK293 cells - 40 hour (AID 1224874); conditions: RealTime-Glo luminescence; max response: hits give low values; note: nearly all actives have a fitted effect of over 50% in size
In short: (§5)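 Real-time viability in HEK293: signal arises when living cells convert a prosubstrate for NanoLuc in the medium, so luminescence tracks viable cell number. Compound (23 nL, DMSO) added 5 h post-seeding; kinetic reads at 0–40 h, 37 C.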

[13] = A CellTox Green Cytotoxicity Assay to monitor cytotoxicity in HEK293 cells - 24 hour (AID 1224875); note: nearly all actives have a fitted effect of over 45% in size
In short: as §3

[14] = A CellTox Green Cytotoxicity Assay to monitor cytotoxicity in HepG2 cells - 16 hour (AID 1224876); note: nearly all actives have a fitted effect of over 45% in size
In short: (§6)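 Cells and non-lytic dye reagent are dispensed together (600 HepG2 cells/well) and incubated 5 h before DMSO compound transfer. Kinetic fluorescence is then recorded in the same wells during 40 h at 37 C.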

[15] = qHTS RealTime-Glo MT Cell Viability Assay in HepG2 cells - 32 hour (AID 1224877); note: nearly all actives have a fitted effect of over 55% in size
In short: as §1

[16] = A CellTox Green Cytotoxicity Assay to monitor cytotoxicity in HepG2 cells - 24 hour (AID 1224878); note: nearly all actives have a fitted effect of over 45% in size
In short: as §6

[17] = A CellTox Green Cytotoxicity Assay to monitor cytotoxicity in HepG2 cells - 40 hour (AID 1224879); note: nearly all actives have a fitted effect of over 40% in size
In short: as §6

[18] = qHTS RealTime-Glo MT Cell Viability Assay in HEK293 cells - 0 hour (AID 1224880)
In short: as §5

[19] = qHTS assay to identify small molecule agonists of the estrogen related receptor (ERR) signaling pathway from Tox21 library (AID 1224849; calls by dose curve; note: nearly all actives have a fitted effect of over 15% in size); conditions: ERR reporter cell line, ONE-Glo luciferase, 18 h; at 92.4 µM (top of the series) unless noted
In short: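 Cells carrying the ERR reporter were plated and allowed to settle for 6 h, exposed to library compounds for 18 h at 37 C, then lysed with ONE-Glo and luminescence measured.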

[20] = qHTS assay to identify small molecule antagonists of the estrogen related receptor (ERR) signaling pathway from Tox21 library (AID 1224848); note: nearly all actives have a fitted effect of over 50% in size
In short: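 First, 2,000 ERR cells per well were plated and held 6 h at 37 C/5% CO2. Next, compounds in DMSO were pinned in and left 18 h at 37 C. Finally, ONE-Glo was added and luminescence read after 30 min at room temperature.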
% is set by controls: 0 for no effect and ±100 for the full control effect.

C=CC(=C)C
inactive: Potency [1] | Potency [2] | Potency [3] | Potency [4] | Potency [5] | Potency [6] | Potency [7] | Potency [8] | Potency [9] | Potency [10] | Potency [11] | max response [12] 8.63% | Potency [13] | Potency [14] | Potency [15] | Potency [16] | Potency [17] | Potency [18]

CCNS(=O)(=O)C(F)(F)C(F)(F)C(F)(F)C(F)(F)C(F)(F)C(F)(F)C(F)(F)C(F)(F)F
inactive: Potency [1] | Potency [2] | Potency [3] | Potency [4] | activity change, positive = activation [19] -10.2% | Potency [5] | Potency [6] | Potency [7] | Potency [8] | Potency [9] | Potency [10] | Potency [11] | max response [12] 23.4% | Potency [13] | Potency [14] | Potency [15] | Potency [16] | Potency [17] | Potency [18]

Cc1cc2c3c(c1)C(c1ccccc1)=N[C@@H](NC(=O)c1ccncc1)C(=O)N3CC2
inactive: Potency [1] | Potency [2] | Potency [3] | Potency [4] | activity change, positive = activation [19] -15.6% | Potency [5] | Potency [6] | Potency [7] | Potency [8] | Potency [9] | Potency [10] | Potency [11] | max response [12] -16.5% | Potency [13] | Potency [15] | Potency [16] | Potency [17] | Potency [18]

CCOC(=O)CCN(SN(C)C(=O)Oc1cccc2c1OC(C)(C)C2)C(C)C
inactive: Potency [1] | Potency [2] | Potency [3] | Potency [4] | activity change, positive = activation [19] -43.3% | Potency [5] | Potency [6] | Potency [7] | Potency [8] | Potency [9] | Potency [10] | Potency [11] | max response [12] -6% | Potency [13] | Potency [14] | Potency [15] | Potency [16] | Potency [17] | Potency [18]

N#Cc1ccc(N(CC(N)=O)CC(F)(F)F)cc1C(F)(F)F
inactive: Potency [1] | Potency [2] | Potency [3] | Potency [4] | Potency [5] | Potency [6] | Potency [7] | Potency [8] | Potency [9] | Potency [10] | Potency [11] | max response [12] 0.171% | Potency [13] | Potency [14] | Potency [15] | Potency [16] | Potency [17] | Potency [18]

ClC1(Cl)C2(Cl)C3(Cl)C4(Cl)C(Cl)(Cl)C5(Cl)C3(Cl)C1(Cl)C5(Cl)C24Cl (stereo unspecified)
inactive: Potency [1] | Potency [2] | Potency [3] | Potency [4] | Potency [20] | activity change, positive = activation [19] 2.52% | Potency [5] | Potency [6] | Potency [7] | Potency [8] | Potency [9] | Potency [10] | Potency [11] | max response [12] -13.1% | Potency [13] | Potency [14] | Potency [15] | Potency [16] | Potency [17] | Potency [18]

CC(C)=CCN1CC[C@@]2(C)c3cc(O)ccc3C[C@@H]1[C@@H]2C
inactive: Potency [1] | Potency [2] | Potency [3] | Potency [4] | Potency [5] | Potency [7] | Potency [8] | Potency [9] | Potency [11] | Potency [13] | Potency [14] | Potency [15] | Potency [16] | Potency [18]
